The panel holds about 83,000 compounds, 20% with a hit somewhere; the sample as a whole holds those more often.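 Step 1: grow cells in 96-well plates. Step 2: add test compound at a single concentration. Step 3: incubate 48 h. Step 4: record percent growth.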 A number with no mark means an inactive call. Calls of active or inactive are those of the source. Rule for the calls: active = growth percent below 10; inactive = the rest.

The assay has as its system NCI-H23 lung. The assay can be described thus: NCI-60 one-dose screen, 48 h (100 = growth as untreated, 0 = no growth, -100 = all killed). As to conditions: 10 µM.
Consider `CCOC(=O)c1cc(-c2ccccc2)nc(N)n1`, for which the growth was 99.5%.

As for `COc1cc(C)c2sc3ccccc3c(=O)c2c1NCCN(C)C`, the growth is 76.3%. Take `C/C=C\COc1cc(C)c(Cl)cc1Cl`: the growth was 111%. In the case of `NC(N)=NS(=O)(=O)c1ccc(Nc2ccc3nnc(-c4ccncc4)n3n2)cc1` it was 102%; in that of `COc1ccc(C2C=C(c3ccc(Cl)c(Cl)c3)N=C3SC(C)=CN32)cc1` (stereo not drawn), 92.2%. Regarding `CC(=O)OC1Oc2ccccc2-c2oc(=O)c(-c3ccc(F)cc3)cc21` (stereo not drawn), the growth was 92.5%.

In the case of `CS(=O)(=O)Nc1ccc(Nc2c3ccccc3nc3cc(Cl)ccc23)cc1`, the growth is 42.7%. `COc1cc2nc(Sc3sc(N)nc3C)n(-c3ccc(Oc4ccccc4)cc3)c(=O)c2cc1OC`: the growth is 90.6%. As to `CCOC(=O)c1sc(NC(=O)c2cc(OC)c(OC)c(OC)c2)nc1C`, the growth is 93.3%. In the case of `O=C(Nc1ccc(OCc2nnc(-c3ccccc3)o2)c(F)c1)Nc1ccc(Cl)c(Cl)c1`, the growth is 53%.

Take `COc1ccc(/C=C2\SC(=S)N(CCCN3CCOCC3)C2=O)c(OC)c1`: the growth is 98.9%.

With `CCSc1nc2c([nH]1)c(=O)n(C)c(=S)n2C`, the growth is 98.6%. For the compound `CCNC(=S)NN`, the growth was 93.1%.

Regarding `COc1ccc(-c2ccc(-c3ccc(C(=N)N)c(F)c3)s2)cc1`, the growth was -81.9% (active). With `O=C(c1ccc(Cl)cc1)c1no[n+]([O-])c1C(=O)c1ccc(Cl)cc1`, the growth was 98.4%. `COc1cccc2c1O/C(=C\c1ccc([N+](=O)[O-])s1)C2=O`: the growth was 71.8%. On to `NCCNc1ccc2cc(-c3nc4ccccc4[nH]3)c(=O)oc2c1`, for which the growth is 90.7%. On to `Fc1ccc(Nc2ccnc(N3CCN(c4ccnc5cc(Cl)ccc45)CC3)n2)cc1`, for which the growth is 44.5%.

`Clc1cc(Cl)c(Cl)c(-c2nc(-c3cccnc3)cs2)c1`: the growth was 94.8%.

Regarding `CCCc1c(CC)c(=N)c2ccccc2n1C`, the growth was 88%. As to `N#CN1CC[C@H](C(=O)Nc2ncc(-c3ccccc3)s2)C1`, the growth was -9.83% (active).

Consider `C[N+]1=C(/C=C/c2ccc(I)cc2)C(C)(C)c2ccccc21`, for which the growth is 82%. The same measure for `Clc1cc(Cl)c(OCCCCCCN2CCNCC2)c(Cl)c1`: 53.9%; for `COCCOC(=O)NC(=O)Nc1ccc(C(=O)c2ccc(Cl)cc2)cc1`: 36.2%. Consider `CCCCCCCCCCSC(=N)N` (tested in a mixture with another compound), for which the growth is 80%. In the case of `COc1cc(-c2nc3ccccc3[nH]2)ccc1OCc1nnc(-c2ccc(Br)cc2)o1` it was 95.8%; in that of `O=S(=O)(NCCO)c1ccc(OCCOc2ccc(S(=O)(=O)NCCO)cc2)cc1`, 96.6%; in that of `Cc1ccc([P+](Cc2ccccc2)(c2ccccc2)c2ccccc2)cc1`, 12.4%. Consider `O=C(Nc1cccc(Cl)c1)OCC(COC(=O)Nc1cccc(Cl)c1)(COC(=O)Nc1cccc(Cl)c1)[N+](=O)[O-]`, for which the growth was 22.9%. The same measure for `COc1ccc(Cn2cc3c(c2-c2cc(OC)c(OC)c(OC)c2)CCc2cnoc2-3)cc1N`: 15.8%; for `COc1ccc(-c2nnc(SCC(=O)c3ccccc3)o2)cc1`: 91.2%. The same measure for `Cc1ccc([P+](Cc2ccc([N+](=O)[O-])cc2)(c2ccc(C)cc2)c2ccc(C)cc2)cc1`: 41%; for `Cc1cc(Cl)ccc1Nc1nc(C(F)(F)F)ccc1C(=O)N/N=C/c1ccccc1Cl`: 16.9%; for `O=C(OCc1ncc(-c2ccc(C(F)(F)F)cc2)c(NC2CCCCCC2)n1)c1c(F)c(F)c(F)c(F)c1F`: 63.1%.

For the compound `O=C1CC(c2cccc(-c3cccnc3)c2)=Nc2ccc(Br)cc2N1`, the growth was 44.4%. In the case of `c1ccc(OCCC[P+](c2ccccc2)(c2ccccc2)c2ccccc2)cc1`, the growth is 1.67% (active).

Regarding `COCCNCC(O)Cn1c2ccc(Cl)cc2c2cc(Cl)ccc21` (stereo not drawn), the growth is -36.8% (active). Turning to `Nc1cc2c(cc1Cl)-c1ccc(Cl)cc1C2=O`, the growth was 98.3%.

The values above are taken from PubChem BioAssay (NCI).
